Laboratory results published in PubChem BioAssay AID1159580 (chemical genetic matrix, 2015).
Screen size: about 5,500 compounds; about 2,000 (36%) were called active. Inconclusive results (about 18%) are left out. Rule as the data show it: active = normalized growth mostly below about 0.91 (no sharp cut-off); inconclusive = no clear call, values can overlap the other calls; inactive = mostly above about 0.92. The list shows a part of the results.

Assay: chemical genetic growth profiling, strain panel (AID 1159580);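 also: tested at 20 µM; growth read once vehicle control cultures reached saturation at 30 °C; 1 = growth at the plate median or of vehicle wells; lower values mean less growth of the strain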
Details: growth OD

Measured: normalized growth

CC(=O)OCC(OC(C)=O)C(OC(C)=O)C(OC(C)=O)C(OC(C)=O)C(COC(C)=O)OC(C)=O (stereo not given)
inactive: S. cerevisiae deletion strains, locus YAL021C, strain ccr4, stronger effect = lower value 0.998 | S. cerevisiae deletion strains, locus YAL026C, strain drs2, stronger effect = lower value 0.993 | S. cerevisiae deletion strains, locus YAL030W, strain snc1, stronger effect = lower value 0.994 | S. cerevisiae deletion strains, locus YBL061C, strain skt5, stronger effect = lower value 0.985 | S. cerevisiae deletion strains, locus YBR009C, strain hhf1, stronger effect = lower value 0.994 | S. cerevisiae deletion strains, locus YBR021W, strain FUR4, stronger effect = lower value 1.01 | S. cerevisiae deletion strains, locus YBR023C, strain chs3, stronger effect = lower value 0.99 | S. cerevisiae deletion strains, locus YBR171W, strain sec66, stronger effect = lower value 0.985 | S. cerevisiae deletion strains, locus YBR229C, strain ROT2, stronger effect = lower value 0.996 | S. cerevisiae deletion strains, locus YBR231C, strain swc5, stronger effect = lower value 0.989 | S. cerevisiae deletion strains, locus YBR279W, strain paf1, stronger effect = lower value 0.994 | S. cerevisiae deletion strains, locus YCL011C, strain gbp2, stronger effect = lower value 0.996 | S. cerevisiae deletion strains, locus YCL016C, strain dcc1, stronger effect = lower value 0.994 | S. cerevisiae deletion strains, locus YCL029C, strain bik1, stronger effect = lower value 0.984 | S. cerevisiae deletion strains, locus YCL061C, strain MRC1, stronger effect = lower value 0.992 | S. cerevisiae deletion strains, locus YCL069W, strain vba3, stronger effect = lower value 0.999 | S. cerevisiae deletion strains, locus YCR088W, strain abp1, stronger effect = lower value 0.991 | S. cerevisiae deletion strains, locus YDL005C, strain med2, stronger effect = lower value 0.989 | S. cerevisiae deletion strains, locus YDL035C, strain GPR1, stronger effect = lower value 1.07 | S. cerevisiae deletion strains, locus YDL040C, strain nat1, stronger effect = lower value 0.98 | S. cerevisiae deletion strains, locus YDL074C, strain BRE1, stronger effect = lower value 1.09 | S. cerevisiae deletion strains, locus YDL101C, strain DUN1, stronger effect = lower value 1 | S. cerevisiae deletion strains, locus YDL185W, strain tfp1, stronger effect = lower value 0.991 | S. cerevisiae deletion strains, locus YDL192W, strain arf1, stronger effect = lower value 1.02 | S. cerevisiae deletion strains, locus YDR001C, strain nth1, stronger effect = lower value 0.99 | S. cerevisiae deletion strains, locus YDR069C, strain doa4, stronger effect = lower value 0.986 | S. cerevisiae deletion strains, locus YDR101C, strain arx1, stronger effect = lower value 1.01 | S. cerevisiae deletion strains, locus YDR137W, strain rgp1, stronger effect = lower value 1.01 | S. cerevisiae deletion strains, locus YDR150W, strain NUM1, stronger effect = lower value 1.01 | S. cerevisiae deletion strains, locus YDR159W, strain sac3, stronger effect = lower value 0.979 | S. cerevisiae deletion strains, locus YDR162C, strain NBP2, stronger effect = lower value 1.03 | S. cerevisiae deletion strains, locus YDR195W, strain ref2 0.943 | S. cerevisiae deletion strains, locus YDR297W, strain sur2, stronger effect = lower value 0.992 | S. cerevisiae deletion strains, locus YDR318W, strain mcm21, stronger effect = lower value 0.999 | S. cerevisiae deletion strains, locus YDR334W, strain swr1, stronger effect = lower value 0.983 | S. cerevisiae deletion strains, locus YDR335W, strain msn5, stronger effect = lower value 0.986 | S. cerevisiae deletion strains, locus YDR388W, stronger effect = lower value 0.983 | S. cerevisiae deletion strains, locus YDR392W, strain spt3, stronger effect = lower value 0.99 | S. cerevisiae deletion strains, locus YDR502C, strain sam2, stronger effect = lower value 0.998 | S. cerevisiae deletion strains, locus YEL003W, strain gim4, stronger effect = lower value 0.993 | S. cerevisiae deletion strains, locus YEL037C, strain rad23, stronger effect = lower value 0.989 | S. cerevisiae deletion strains, locus YEL061C, strain CIN8 (second series), stronger effect = lower value 0.979 | S. cerevisiae deletion strains, locus YER015W, strain faa2, stronger effect = lower value 0.992 | S. cerevisiae deletion strains, locus YER016W, strain bim1, stronger effect = lower value 0.988 | S. cerevisiae deletion strains, locus YER110C, stronger effect = lower value 0.963 | S. cerevisiae deletion strains, locus YER111C, strain swi4, stronger effect = lower value 0.985 | S. cerevisiae deletion strains, locus YER155C, strain BEM2 (second series), stronger effect = lower value 0.981 | S. cerevisiae deletion strains, locus YER155C, strain BEM2, stronger effect = lower value 0.972 | S. cerevisiae deletion strains, locus YER167W, strain BCK2, stronger effect = lower value 1.01 | S. cerevisiae deletion strains, locus YFR010W, strain ubp6, stronger effect = lower value 0.989 | S. cerevisiae deletion strains, locus YGL078C, strain dbp3, stronger effect = lower value 0.976 | S. cerevisiae deletion strains, locus YGL086W, strain mad1, stronger effect = lower value 1 | S. cerevisiae deletion strains, locus YGL167C, strain pmr1, stronger effect = lower value 0.998 | S. cerevisiae deletion strains, locus YGL173C, strain kem1, stronger effect = lower value 0.991 | S. cerevisiae deletion strains, locus YGL227W, strain vid30, stronger effect = lower value 0.99 | S. cerevisiae deletion strains, locus YGL240W, strain doc1, stronger effect = lower value 0.998 | S. cerevisiae deletion strains, locus YGL248W, strain PDE1, stronger effect = lower value 1.03 | S. cerevisiae deletion strains, locus YGL253W, strain hxk2, stronger effect = lower value 0.984 | S. cerevisiae deletion strains, locus YGR078C, strain PAC10, stronger effect = lower value 1.02 | S. cerevisiae deletion strains, locus YGR135W, strain pre9, stronger effect = lower value 0.964 | S. cerevisiae deletion strains, locus YGR252W, strain gcn5, stronger effect = lower value 0.996 | S. cerevisiae deletion strains, locus YHR013C, strain ard1, stronger effect = lower value 0.964 | S. cerevisiae deletion strains, locus YHR027C, strain rpn1, stronger effect = lower value 0.995 | S. cerevisiae deletion strains, locus YHR030C, strain SLT2, stronger effect = lower value 1.01 | S. cerevisiae deletion strains, locus YHR079C, strain IRE1 (second series), stronger effect = lower value 0.987 | S. cerevisiae deletion strains, locus YHR094C, strain hxt1, stronger effect = lower value 0.987 | S. cerevisiae deletion strains, locus YHR129C, strain ARP1, stronger effect = lower value 1 | S. cerevisiae deletion strains, locus YHR142W, strain chs7, stronger effect = lower value 0.983 | S. cerevisiae deletion strains, locus YHR200W, strain rpn10, stronger effect = lower value 0.986 | S. cerevisiae deletion strains, locus YIL066C, strain RNR3, stronger effect = lower value 1.02 | S. cerevisiae deletion strains, locus YIL073C, strain SPO22, stronger effect = lower value 1.06 | S. cerevisiae deletion strains, locus YIL125W, strain kgd1, stronger effect = lower value 0.976 | S. cerevisiae deletion strains, locus YIR030C, strain dcg1, stronger effect = lower value 0.978 | S. cerevisiae deletion strains, locus YJL092W, strain hpr5, stronger effect = lower value 0.998 | S. cerevisiae deletion strains, locus YJL095W, strain BCK1 (second series), stronger effect = lower value 0.985 | S. cerevisiae deletion strains, locus YJL095W, strain BCK1, stronger effect = lower value 1.05 | S. cerevisiae deletion strains, locus YJL115W, strain asf1, stronger effect = lower value 0.975 | S. cerevisiae deletion strains, locus YJL129C, strain trk1, stronger effect = lower value 0.988 | S. cerevisiae deletion strains, locus YJL134W, strain LCB3, stronger effect = lower value 1 | S. cerevisiae deletion strains, locus YJL154C, strain vps35, stronger effect = lower value 0.986 | S. cerevisiae deletion strains, locus YJL164C, strain tpk1, stronger effect = lower value 0.986 | S. cerevisiae deletion strains, locus YJL166W, strain qcr8, stronger effect = lower value 0.993 | S. cerevisiae deletion strains, locus YJL168C, strain set2, stronger effect = lower value 0.98 | S. cerevisiae deletion strains, locus YJL187C, strain SWE1 (second series), stronger effect = lower value 1.02 | S. cerevisiae deletion strains, locus YJL187C, strain SWE1, stronger effect = lower value 1 | S. cerevisiae deletion strains, locus YJR043C, strain POL32, stronger effect = lower value 1.07 | S. cerevisiae deletion strains, locus YKL009W, strain mrt4, stronger effect = lower value 1.01 | S. cerevisiae deletion strains, locus YKL068W, stronger effect = lower value 0.995 | S. cerevisiae deletion strains, locus YKL085W, strain MDH1 (second series), stronger effect = lower value 0.992 | S. cerevisiae deletion strains, locus YKL085W, strain MDH1, stronger effect = lower value 0.992 | S. cerevisiae deletion strains, locus YKL160W, strain elf1, stronger effect = lower value 0.997 | S. cerevisiae deletion strains, locus YKR001C, strain vps1, stronger effect = lower value 1.04 | S. cerevisiae deletion strains, locus YKR026C, strain gcn3, stronger effect = lower value 0.999 | S. cerevisiae deletion strains, locus YKR091W, strain srl3, stronger effect = lower value 0.991 | S. cerevisiae deletion strains, locus YLL001W, strain dnm1, stronger effect = lower value 0.989 | S. cerevisiae deletion strains, locus YLL026W, stronger effect = lower value 0.994 | S. cerevisiae deletion strains, locus YLL041C, strain sdh2, stronger effect = lower value 0.995 | S. cerevisiae deletion strains, locus YLR027C, strain aat2, stronger effect = lower value 0.995 | S. cerevisiae deletion strains, locus YLR039C, strain RIC1, stronger effect = lower value 1.2 | S. cerevisiae deletion strains, locus YLR058C, strain SHM2, stronger effect = lower value 1.02 | S. cerevisiae deletion strains, locus YLR102C, strain apc9, stronger effect = lower value 0.975 | S. cerevisiae deletion strains, locus YLR221C, strain rsa3, stronger effect = lower value 0.999 | S. cerevisiae deletion strains, locus YLR258W, strain gsy2, stronger effect = lower value 0.994 | S. cerevisiae deletion strains, locus YLR262C, strain YPT6 (second series), stronger effect = lower value 1.01 | S. cerevisiae deletion strains, locus YLR268W, strain sec22, stronger effect = lower value 1.04 | S. cerevisiae deletion strains, locus YLR320W, strain mms22, stronger effect = lower value 0.992 | S. cerevisiae deletion strains, locus YLR330W, strain CHS5, stronger effect = lower value 1 | S. cerevisiae deletion strains, locus YLR342W, strain FKS1, stronger effect = lower value 0.987 | S. cerevisiae deletion strains, locus YLR357W, strain rsc2, stronger effect = lower value 0.982 | S. cerevisiae deletion strains, locus YLR370C, strain arc18, stronger effect = lower value 0.99 | S. cerevisiae deletion strains, locus YLR371W, strain rom2, stronger effect = lower value 0.989 | S. cerevisiae deletion strains, locus YLR384C, strain iki3, stronger effect = lower value 1 | S. cerevisiae deletion strains, locus YLR418C, strain cdc73, stronger effect = lower value 1.01 | S. cerevisiae deletion strains, locus YML016C, strain PPZ1, stronger effect = lower value 1.01 | S. cerevisiae deletion strains, locus YML032C, strain rad52, stronger effect = lower value 0.993 | S. cerevisiae deletion strains, locus YML120C, strain ndi1, stronger effect = lower value 0.985 | S. cerevisiae deletion strains, locus YML124C, strain tub3, stronger effect = lower value 0.99 | S. cerevisiae deletion strains, locus YMR058W, strain fet3, stronger effect = lower value 0.994 | S. cerevisiae deletion strains, locus YMR078C, strain ctf18, stronger effect = lower value 0.981 | S. cerevisiae deletion strains, locus YMR125W, strain sto1, stronger effect = lower value 0.975 | S. cerevisiae deletion strains, locus YMR129W, stronger effect = lower value 0.991 | S. cerevisiae deletion strains, locus YMR205C, strain PFK2, stronger effect = lower value 0.985 | S. cerevisiae deletion strains, locus YMR223W, strain ubp8, stronger effect = lower value 0.993 | S. cerevisiae deletion strains, locus YMR231W, strain pep5, stronger effect = lower value 1 | S. cerevisiae deletion strains, locus YMR307W, strain GAS1, stronger effect = lower value 1.09 | S. cerevisiae deletion strains, locus YNL067W, strain RPL9B, stronger effect = lower value 1.01 | S. cerevisiae deletion strains, locus YNL071W, strain lat1, stronger effect = lower value 0.99 | S. cerevisiae deletion strains, locus YNL128W, strain TEP1, stronger effect = lower value 1 | S. cerevisiae deletion strains, locus YNL209W, strain ssb2, stronger effect = lower value 0.998 | S. cerevisiae deletion strains, locus YNL233W, strain BNI4, stronger effect = lower value 1.03 | S. cerevisiae deletion strains, locus YNL248C, strain rpa49, stronger effect = lower value 1.01 | S. cerevisiae deletion strains, locus YNL250W, strain rad50, stronger effect = lower value 0.978 | S. cerevisiae deletion strains, locus YNL271C, strain bni1, stronger effect = lower value 0.998 | S. cerevisiae deletion strains, locus YNL298W, strain CLA4, stronger effect = lower value 0.987 | S. cerevisiae deletion strains, locus YNL307C, strain MCK1, stronger effect = lower value 0.977 | S. cerevisiae deletion strains, locus YNL322C, strain KRE1 (second series), stronger effect = lower value 0.993 | S. cerevisiae deletion strains, locus YNR049C, strain mso1, stronger effect = lower value 0.975 | S. cerevisiae deletion strains, locus YNR052C, strain pop2, stronger effect = lower value 0.962 | S. cerevisiae deletion strains, locus YOL006C, strain TOP1, stronger effect = lower value 1.27 | S. cerevisiae deletion strains, locus YOL012C, strain htz1 1.05 | S. cerevisiae deletion strains, locus YOL147C, strain pex11, stronger effect = lower value 0.997 | S. cerevisiae deletion strains, locus YOR001W, strain rrp6, stronger effect = lower value 0.997 | S. cerevisiae deletion strains, locus YOR061W, strain CKA2, stronger effect = lower value 0.997 | S. cerevisiae deletion strains, locus YOR069W, strain VPS5, stronger effect = lower value 1.01 | S. cerevisiae deletion strains, locus YOR070C, strain gyp1, stronger effect = lower value 0.99 | S. cerevisiae deletion strains, locus YOR080W, strain dia2, stronger effect = lower value 0.985 | S. cerevisiae deletion strains, locus YOR083W, strain WHI5, stronger effect = lower value 0.995 | S. cerevisiae deletion strains, locus YOR106W, strain vam3, stronger effect = lower value 0.989 | S. cerevisiae deletion strains, locus YOR136W, strain idh2, stronger effect = lower value 0.973 | S. cerevisiae deletion strains, locus YOR144C, strain elg1, stronger effect = lower value 0.975 | S. cerevisiae deletion strains, locus YOR184W, strain ser1, stronger effect = lower value 1.06 | S. cerevisiae deletion strains, locus YOR265W, strain rbl2, stronger effect = lower value 0.983 | S. cerevisiae deletion strains, locus YOR270C, strain vph1, stronger effect = lower value 0.981 | S. cerevisiae deletion strains, locus YOR290C, strain snf2, stronger effect = lower value 0.978 | S. cerevisiae deletion strains, locus YOR316C, strain cot1, stronger effect = lower value 0.987 | S. cerevisiae deletion strains, locus YPL051W, strain arl3, stronger effect = lower value 0.995 | S. cerevisiae deletion strains, locus YPL078C, strain atp4, stronger effect = lower value 0.993 | S. cerevisiae deletion strains, locus YPL106C, strain sse1, stronger effect = lower value 1.01 | S. cerevisiae deletion strains, locus YPL240C, strain hsp82, stronger effect = lower value 0.996 | S. cerevisiae deletion strains, locus YPR119W, strain clb2, stronger effect = lower value 0.989 | S. cerevisiae deletion strains, locus YPR141C, strain kar3, stronger effect = lower value 0.997 | S. cerevisiae deletion strains, locus YPR163C, strain tif3, stronger effect = lower value 0.998 | S. cerevisiae deletion strains, locus YPR167C, strain met16, stronger effect = lower value 0.962 | S. cerevisiae deletion strains, strain wtn01, stronger effect = lower value 1.03 | S. cerevisiae strains, strain wild type, stronger effect = lower value 1.04
